Source: PubChem BioAssay (NCATS)
Records with an inconclusive call do not appear. A number with no mark means an inactive call. Active and inactive are the calls of the source. Calls follow the shape of the full dose curve.

Target: Peroxisome proliferator-activated receptor delta (Homo sapiens) (UniProt Q03181)
Assay: qHTS assay for small molecule agonists of peroxisome proliferator-activated receptor delta signaling (AID 588534);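 also: 0% = DMSO basal wells and 100% = positive control agonist at 10 µM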
Details: HEK293T PPARdelta-UAS-bla, beta-lactamase ratio, 18 h; series mostly up to 76.7 µM; activation: at the top concentration
Excerpt: NIH Chemical Genomics Center [NCGC] U.S. Environmental Protection Agency [EPA] National Institutes of Environmental Health Sciences [NIEHS] National Toxicology Program [NTP] NCGC Assay Overview The Peroxisome proliferator-activated receptors (PPARs) are lipid-activated transcription factors of the nuclear receptor superfamily with three distinct subtypes namely PPAR alpha, PPAR delta (also called PPAR beta) and PPAR gamma. All these subtypes heterodimerizes with Retinoid X receptor (RXR) and have different physiological functions. […] This role of PPAR delta implicates the potential use of its ligands in the treatment of metabolic disorders.
Compounds were screened in a titration series in 1536-well format. […] Concentration-response titration points for each compound were fitted to the Hill equation yielding concentrations of half-maximal stimulation (EC50) and maximal response (efficacy) values. qHTS protocol for PPAR-delta beta-lactamase assay in agonist mode [Step] [Parameter] [Value] [Description] 1. Reagent; 6 uL; 4000 cells/well 2. Incubation; 37 C for 5 hrs 3. Compounds; 23 nL; 0.59 nM to 92 uM 4. […] Incubation; 37 C for 18 hrs 6. Detection reagent; 1 uL of CCF4-dye 7. Incubation; RT for 2 hrs 8. Detection; Fluorescence; Envision plate reader

Sequence of Peroxisome proliferator-activated receptor delta (Homo sapiens) (Q03181 whole entry, looked up): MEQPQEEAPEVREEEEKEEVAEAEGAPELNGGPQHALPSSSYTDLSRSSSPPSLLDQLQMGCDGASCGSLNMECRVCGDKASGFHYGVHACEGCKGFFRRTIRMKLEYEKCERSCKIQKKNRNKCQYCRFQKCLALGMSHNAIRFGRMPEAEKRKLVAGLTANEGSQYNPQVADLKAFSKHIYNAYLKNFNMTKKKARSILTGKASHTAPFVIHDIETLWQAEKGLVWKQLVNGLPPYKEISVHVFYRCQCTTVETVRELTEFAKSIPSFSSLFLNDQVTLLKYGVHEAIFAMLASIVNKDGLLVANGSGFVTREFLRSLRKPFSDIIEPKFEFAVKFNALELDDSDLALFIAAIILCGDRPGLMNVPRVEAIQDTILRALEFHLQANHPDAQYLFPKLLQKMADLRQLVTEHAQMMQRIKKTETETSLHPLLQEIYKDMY

Row | SMILES | activation | outcome
1 | O=C(Cc1ccccc1)OCc1ccccc1 | -2.62% | –
2 | CCBr | 1.91% | –
3 | CCCCC#N | -6.58% | –
4 | O=[N+]([O-])c1ccc(Cl)c(Cl)c1Cl | 12.4% | –
5 | C=CC(=O)OC | 4.76% | –
6 | C=CCO | 6.48% | –
7 | CNC(=O)O/N=C/C(C)(C)S(C)=O (stereo not given) | – | inactive
8 | O=C(O)c1cc(Cl)ccc1Cl | 12.5% | –
9 | CCC(Cl)[N+](=O)[O-] (stereo not given) | 2.03% | –
10 | O=Cc1ccc2c(c1)OCO2 | -5.59% | –
11 | Cc1ccccc1[N+](=O)[O-] | 6.25% | –
12 | O=[N+]([O-])c1cccc2c([N+](=O)[O-])cccc12 | 8.57% | –
13 | c1ccc(Nc2ccc(Nc3ccccc3)cc2)cc1 | 6.13% | –
14 | CCOP(=S)(OCC)SCCSCC | – | inactive
15 | [N-]=[N+]=[N-] | -1.63% | –
16 | Nc1ccc(Oc2ccc(N)cc2)cc1 | -6.13% | –
17 | N#C/C(N)=C(/N)C#N | 12.3% | –
18 | Nc1ccc([N+](=O)[O-])cc1N | – | inactive
19 | N#CC(Br)Br | 8.47% | –
20 | CC(C)OS(C)(=O)=O | 0.892% | –

Row | SMILES | activation | outcome
21 | C/C=C/CC#N | 5.99% | –
22 | Oc1cc(Cl)ccc1Cl | – | inactive
23 | OCCOCCO | 5.07% | –
24 | C=CCc1cc(OC)c2c(c1)OCO2 | 1.08% | –
25 | Nc1ccc(-c2ccccc2)cc1 | -6.56% | –
26 | BrCC(Br)(Br)Br | -11.4% | –
27 | O=[N+]([O-])/C=C/c1ccccc1 | 9.3% | –
28 | CC(C)(COCC1CO1)COCC1CO1 (stereo not given) | -7.97% | –
29 | Clc1cccc(Cl)c1Cl | – | inactive
30 | O=[N+]([O-])c1cc(Cl)c(Cl)c(Cl)c1 | 1.71% | –
31 | O=C(O)C(Cl)(Cl)Br | 4.15% | –
32 | COC(=O)c1ccccc1N | 1.44% | –
33 | CCN(CC)N=O | 11% | –
34 | Nc1ncc([N+](=O)[O-])s1 | -2.62% | –
35 | c1ccc2c(c1)CCNC2 | -2.45% | –
36 | Clc1ccccc1 | 6.65% | –
37 | ClC(Cl)Br | 10.2% | –
38 | C=CC(=O)OCCN(C)C | 6.25% | –
39 | CCOP(=S)(OCC)Oc1nc(Cl)c(Cl)cc1Cl | – | inactive
40 | OCCCCO | -2.1% | –
